Source: PubChem BioAssay (EPA / NIEHS)
Inconclusive results are not listed. Activity calls are given as the source filed them. How the source made its calls: active means hit-call score of the fitted dose curve at least 0.9, where 1 is the maximum; inconclusive means response in the unintended direction; inactive means score below 0.9.

molecular target: human Colony Stimulating Factor 1 Receptor (CSF1R), CSF1R (gene 1436) (UniProt P07333); test: NVS_ENZ_hCSF1R: NovaScreen (NVS) Enzymatic Assay for human Colony Stimulating Factor 1 Receptor (CSF1R) (AID 2283150)
How it was run: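 Compounds screened in duplicate at 25 uM, then concentration-response (top 50 uM) for those passing threshold such as 30% inhibition; recombinant CSF1R activity measured 1 h post-dosing via fluorescent substrate/product mobility-shift separation, loss of signal versus DMSO.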

Chain of human Colony Stimulating Factor 1 Receptor (CSF1R), CSF1R (gene 1436) (P07333 whole entry, looked up): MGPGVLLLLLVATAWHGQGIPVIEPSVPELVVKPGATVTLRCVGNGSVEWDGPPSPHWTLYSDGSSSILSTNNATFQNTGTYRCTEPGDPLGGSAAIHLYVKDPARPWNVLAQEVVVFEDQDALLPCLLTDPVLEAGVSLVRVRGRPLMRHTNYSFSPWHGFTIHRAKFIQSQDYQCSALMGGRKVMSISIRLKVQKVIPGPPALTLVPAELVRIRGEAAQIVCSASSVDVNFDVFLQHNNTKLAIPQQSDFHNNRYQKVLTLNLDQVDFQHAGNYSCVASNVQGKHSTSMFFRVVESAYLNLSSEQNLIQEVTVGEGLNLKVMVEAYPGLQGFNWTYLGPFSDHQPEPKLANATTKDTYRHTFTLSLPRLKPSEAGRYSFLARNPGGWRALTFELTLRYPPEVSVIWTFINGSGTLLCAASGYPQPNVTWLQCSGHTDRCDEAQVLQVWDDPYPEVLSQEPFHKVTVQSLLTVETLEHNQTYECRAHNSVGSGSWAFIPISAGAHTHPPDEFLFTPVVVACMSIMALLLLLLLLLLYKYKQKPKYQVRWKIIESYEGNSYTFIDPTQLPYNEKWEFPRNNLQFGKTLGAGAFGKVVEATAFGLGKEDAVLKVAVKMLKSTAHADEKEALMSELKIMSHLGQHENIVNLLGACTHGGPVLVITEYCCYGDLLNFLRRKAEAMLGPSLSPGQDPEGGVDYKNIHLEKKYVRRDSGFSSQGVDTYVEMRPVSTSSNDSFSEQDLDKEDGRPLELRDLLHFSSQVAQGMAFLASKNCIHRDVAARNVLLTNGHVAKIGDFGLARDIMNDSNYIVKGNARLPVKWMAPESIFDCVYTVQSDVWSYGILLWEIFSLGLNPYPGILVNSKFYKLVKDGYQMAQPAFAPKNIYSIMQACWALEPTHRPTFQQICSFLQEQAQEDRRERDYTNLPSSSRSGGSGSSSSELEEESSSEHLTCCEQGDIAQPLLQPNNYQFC

Row | Structure (SMILES) | outcome | AC50
1 | O=C(N[C@H]1CN2CCC1CC2)c1ccc2c(c1)OCCO2 | inactive | –
2 | CCCCCCCCCCCCc1cccc(S(=O)(=O)O)c1 | – | 17.3 µM (active)
3 | N#Cc1cccnc1 | inactive | –

molecular target: human Epidermal Growth Factor Receptor (EGFR), EGFR (gene 1956) (UniProt P00533); test: NVS_ENZ_hEGFR: NovaScreen (NVS) Enzymatic Assay for human Epidermal Growth Factor Receptor (EGFR) (AID 2283151)
How it was run: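 Cell-free kinase assay, fluorescence plus electrophoretic mobility shift separating substrate and product, read 1 hour after dosing; loss of signal vs DMSO. Duplicate screen at 25 uM, then concentration-response to 50 uM.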

Row | Structure (SMILES) | outcome | AC50
4 | O=C(N[C@H]1CN2CCC1CC2)c1ccc2c(c1)OCCO2 | inactive | –
5 | Clc1cccc(Cl)c1Cl | inactive | –
6 | CCCCCCCCCCCCc1cccc(S(=O)(=O)O)c1 | – | 19.6 µM (active)
7 | CCCCCCCCCCCCOS(=O)(=O)O | – | 36.5 µM (active)

molecular target: human Dual Specificity Protein Phosphatase 3 (DUSP3), DUSP3 (gene 1845) (UniProt P51452); test: NVS_ENZ_hDUSP3: NovaScreen (NVS) Enzymatic Assay for human Dual Specificity Protein Phosphatase 3 (DUSP3) (AID 2283152);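 further: phosphatase activity of recombinant human DUSP3 on a fluorogenic substrate without cells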
How it was run: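 Cell-free fluorescence-intensity enzyme activity assay with recombinant protein and substrate; loss of signal fitted relative to DMSO baseline. Primary screen in duplicate at 25 uM, actives then run in concentration series; measured 0 h after dosing.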

Chain of human Dual Specificity Protein Phosphatase 3 (DUSP3), DUSP3 (gene 1845) (P51452 whole entry, looked up): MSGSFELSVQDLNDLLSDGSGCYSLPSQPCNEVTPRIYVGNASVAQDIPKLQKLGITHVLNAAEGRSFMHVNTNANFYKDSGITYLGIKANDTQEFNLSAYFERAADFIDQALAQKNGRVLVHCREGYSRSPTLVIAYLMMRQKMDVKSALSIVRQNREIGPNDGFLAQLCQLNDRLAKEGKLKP

Row | Structure (SMILES) | AC50
8 | CC(C)O.CC(C)O.OCCN(CCO)CCO.OCCN(CCO)CCO.[Ti] | 10.3 µM (active)
9 | Cc1cc(C(C)(C)c2ccc(O)c(C)c2)ccc1O | 12.5 µM (active)
10 | CCCCCCCCCCCCc1cccc(S(=O)(=O)O)c1 | 16.8 µM (active)
11 | O=C(O)C1(c2ccc3c(c2)OC[C@H](Cc2ccc(-c4ccccc4)cc2)[C@H]3O)CCCC1 | 13.8 µM (active)
12 | CCOC(=O)CCN(SN(C)C(=O)Oc1cccc2c1OC(C)(C)C2)C(C)C | 9.03 µM (active)
13 | CCOP(=S)(OCC)OP(=S)(OCC)OCC | 17 µM (active)
14 | CCOC(=O)C(SP(=S)(OC)OC)c1ccccc1 (stereo not given) | 18.7 µM (active)
15 | CN(C)C(=S)S | 8.6 µM (active)
16 | O=c1oc2ccccc2c(O)c1C(CC(O)c1ccc(-c2ccc(Br)cc2)cc1)c1ccccc1 (stereo not given) | 9.57 µM (active)

molecular target: human Esterase Plasma (ES), BCHE (gene 590) (UniProt P06276); test: NVS_ENZ_hES: NovaScreen (NVS) Enzymatic Assay for human Esterase Plasma (ES) (AID 2283157)
How it was run: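 Screening ran at 25 uM in duplicate, followed by singleton concentration series reaching 50 uM for actives. Human plasma protein, colorimetric detection, 0.25 h exposure, DMSO negative control.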

Chain of human Esterase Plasma (ES), BCHE (gene 590) (P06276 whole entry, looked up): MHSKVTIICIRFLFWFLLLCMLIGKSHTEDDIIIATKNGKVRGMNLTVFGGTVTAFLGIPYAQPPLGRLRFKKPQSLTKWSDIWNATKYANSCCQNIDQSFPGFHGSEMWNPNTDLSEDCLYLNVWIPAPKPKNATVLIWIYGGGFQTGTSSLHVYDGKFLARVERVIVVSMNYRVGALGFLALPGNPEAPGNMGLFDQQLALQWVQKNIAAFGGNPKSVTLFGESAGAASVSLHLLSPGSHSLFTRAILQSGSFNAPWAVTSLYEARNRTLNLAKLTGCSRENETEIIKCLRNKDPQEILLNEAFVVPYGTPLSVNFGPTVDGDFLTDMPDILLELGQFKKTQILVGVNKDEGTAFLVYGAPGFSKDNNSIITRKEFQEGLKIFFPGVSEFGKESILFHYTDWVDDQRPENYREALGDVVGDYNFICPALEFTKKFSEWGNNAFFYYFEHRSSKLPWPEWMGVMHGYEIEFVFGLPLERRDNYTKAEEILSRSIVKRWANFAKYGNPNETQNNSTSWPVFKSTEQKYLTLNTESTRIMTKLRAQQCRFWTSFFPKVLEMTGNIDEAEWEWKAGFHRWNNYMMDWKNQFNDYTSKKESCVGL

Row | Structure (SMILES) | AC50 | outcome
17 | CCOP(=O)(OCC)OC(=CCl)c1ccc(Cl)cc1Cl | 1.22 µM (active) | –
18 | CCN(CC)C(=O)C(Cl)=C(C)OP(=O)(OC)OC | 25 µM (active) | –
19 | N#CCCC(Br)(C#N)CBr (stereo not given) | 19.2 µM (active) | –
20 | Nc1ccc(N)cc1 | – | inactive
21 | CCOC(=O)CCN(SN(C)C(=O)Oc1cccc2c1OC(C)(C)C2)C(C)C | 14 µM (active) | –
22 | CCOP(=S)(OCC)OP(=S)(OCC)OCC | 2.56 µM (active) | –
23 | CCOC(=O)C(SP(=S)(OC)OC)c1ccccc1 (stereo not given) | 4.29 µM (active) | –

molecular target: human Ephrin type-A Receptor 1 (EphA1), EPHA1 (gene 2041) (UniProt P21709); test: NVS_ENZ_hEphA1: NovaScreen (NVS) Enzymatic Assay for human Ephrin type-A Receptor 1 (EphA1) (AID 2283158);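 further: activity is signal loss versus DMSO meaning EphA1 kinase inhibition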
How it was run: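 Chemicals first tested in duplicate at 25 uM against recombinant EphA1 with a fluorescent substrate; those passing threshold went to singleton dose-response topping at 50 uM. Activity read 1 h later as mobility-shift fluorescence, loss of signal relative to DMSO.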

Row | Structure (SMILES) | outcome | AC50
24 | CCOP(=O)(OCC)OC(=CCl)c1ccc(Cl)cc1Cl | inactive | –
25 | CCCCC(CC)COC(=O)Cl (stereo not given) | inactive | –
26 | O=C(N[C@H]1CN2CCC1CC2)c1ccc2c(c1)OCCO2 | inactive | –
27 | CC(C)O.CC(C)O.OCCN(CCO)CCO.OCCN(CCO)CCO.[Ti] | inactive | –
28 | CC(C)[N+](=O)[O-] | inactive | –
29 | Clc1cccc(Cl)c1Cl | inactive | –
30 | COc1ccccc1N | inactive | –
31 | O=S(=O)(c1ccc(Cl)cc1)c1cc(Cl)c(Cl)cc1Cl | inactive | –
32 | Nc1c(Oc2ccccc2)cc(O)c2c1C(=O)c1ccccc1C2=O | inactive | –
33 | CC1CC(=O)O1 (stereo not given) | inactive | –
34 | CCCCCCCCCCCCc1cccc(S(=O)(=O)O)c1 | – | 32.9 µM (active)
35 | OC[P+](CO)(CO)CO | inactive | –
36 | C=C(C)C(=O)OCC(CC)CCCC (stereo not given) | inactive | –
37 | CC(C)(C#N)N=NC(C)(C)C#N | inactive | –
38 | Nc1ccc(N)cc1 | inactive | –
39 | c1ccc2sc(SNC3CCCCC3)nc2c1 | – | 13.9 µM (active)
40 | O=C(Cl)OCCOCCOC(=O)Cl | – | 6.6 µM (active)
41 | CCOC(=O)CCN(SN(C)C(=O)Oc1cccc2c1OC(C)(C)C2)C(C)C | – | 4.87 µM (active)
42 | ClCCCCl | – | 10.5 µM (active)
43 | c1ccc(-c2cccc(-c3ccccc3)c2)cc1 | – | 2.51 µM (active)
44 | O=[N+]([O-])c1ccc(Nc2ccccc2)cc1 | inactive | –
45 | N#Cc1cccnc1 | inactive | –
46 | O=c1oc2ccccc2c(O)c1C(CC(O)c1ccc(-c2ccc(Br)cc2)cc1)c1ccccc1 (stereo not given) | inactive | –
47 | CNC(=O)CSP(=O)(OC)OC | inactive | –

molecular target: human Fibroblast Growth Factor Receptor 1 (FGFR1), FGFR1 (gene 2260) (UniProt P11362); test: NVS_ENZ_hFGFR1: NovaScreen (NVS) Enzymatic Assay for human Fibroblast Growth Factor Receptor 1 (FGFR1) (AID 2283159);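 on AC50: hits lower the signal so potencies describe inhibitors of the kinase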
How it was run: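 Cell-free recombinant kinase with fluorescent substrate, product separated by electrophoretic mobility shift; read 1 hour after dosing, loss of signal relative to DMSO. Initial screen in duplicate at 25 uM, actives followed in concentration series.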

Chain of human Fibroblast Growth Factor Receptor 1 (FGFR1), FGFR1 (gene 2260) (P11362 whole entry, looked up): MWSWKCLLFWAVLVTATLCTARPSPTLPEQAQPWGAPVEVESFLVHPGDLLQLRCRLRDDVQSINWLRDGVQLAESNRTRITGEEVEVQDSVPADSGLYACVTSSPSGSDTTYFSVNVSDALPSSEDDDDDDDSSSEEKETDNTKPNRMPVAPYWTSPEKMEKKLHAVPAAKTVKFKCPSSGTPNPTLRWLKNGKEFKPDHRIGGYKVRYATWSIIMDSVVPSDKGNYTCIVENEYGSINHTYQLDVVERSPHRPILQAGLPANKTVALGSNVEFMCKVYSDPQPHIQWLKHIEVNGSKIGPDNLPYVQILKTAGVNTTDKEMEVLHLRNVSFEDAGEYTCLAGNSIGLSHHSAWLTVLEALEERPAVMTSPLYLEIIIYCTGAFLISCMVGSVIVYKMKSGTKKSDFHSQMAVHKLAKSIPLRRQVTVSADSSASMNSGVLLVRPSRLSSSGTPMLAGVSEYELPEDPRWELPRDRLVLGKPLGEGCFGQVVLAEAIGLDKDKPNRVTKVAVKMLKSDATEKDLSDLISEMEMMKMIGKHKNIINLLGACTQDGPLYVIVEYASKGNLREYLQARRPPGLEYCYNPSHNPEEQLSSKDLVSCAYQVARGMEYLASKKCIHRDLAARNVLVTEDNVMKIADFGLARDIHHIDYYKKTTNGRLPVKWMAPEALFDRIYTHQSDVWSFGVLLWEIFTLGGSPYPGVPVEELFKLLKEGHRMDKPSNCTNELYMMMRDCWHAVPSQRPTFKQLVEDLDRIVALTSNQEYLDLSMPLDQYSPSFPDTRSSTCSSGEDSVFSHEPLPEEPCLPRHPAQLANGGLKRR

Row | Structure (SMILES) | outcome | AC50
48 | O=C(N[C@H]1CN2CCC1CC2)c1ccc2c(c1)OCCO2 | inactive | –
49 | CC(C)O.CC(C)O.OCCN(CCO)CCO.OCCN(CCO)CCO.[Ti] | – | 1.9 µM (active)
50 | Clc1cccc(Cl)c1Cl | inactive | –
51 | COc1nn(C(=O)NS(=O)(=O)c2ccccc2OC(F)(F)F)c(=O)n1C | inactive | –
52 | CCCCCCCCCCCCc1cccc(S(=O)(=O)O)c1 | – | 11.4 µM (active)
53 | CCCCCCCCCCCCOS(=O)(=O)O | – | 13.9 µM (active)
54 | O=C(O)C1(c2ccc3c(c2)OC[C@H](Cc2ccc(-c4ccccc4)cc2)[C@H]3O)CCCC1 | inactive | –
55 | N#Cc1cccnc1 | inactive | –

molecular target: Protein deacetylase HDAC6 (Homo sapiens) (UniProt Q9UBN7); test: NVS_ENZ_hHDAC6: NovaScreen (NVS) Enzymatic Assay for human Histone Deacetylase 6 (HDAC6) (AID 2283164)
How it was run: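 Concentration-response runs up to 50 uM followed a duplicate 25 uM single-point screen. Deacetylase activity of recombinant human HDAC6 read by fluorescence after 1 h, with mobility-shift separation of substrate and product; DMSO as baseline.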

Chain of Protein deacetylase HDAC6 (Homo sapiens) (Q9UBN7 whole entry, looked up): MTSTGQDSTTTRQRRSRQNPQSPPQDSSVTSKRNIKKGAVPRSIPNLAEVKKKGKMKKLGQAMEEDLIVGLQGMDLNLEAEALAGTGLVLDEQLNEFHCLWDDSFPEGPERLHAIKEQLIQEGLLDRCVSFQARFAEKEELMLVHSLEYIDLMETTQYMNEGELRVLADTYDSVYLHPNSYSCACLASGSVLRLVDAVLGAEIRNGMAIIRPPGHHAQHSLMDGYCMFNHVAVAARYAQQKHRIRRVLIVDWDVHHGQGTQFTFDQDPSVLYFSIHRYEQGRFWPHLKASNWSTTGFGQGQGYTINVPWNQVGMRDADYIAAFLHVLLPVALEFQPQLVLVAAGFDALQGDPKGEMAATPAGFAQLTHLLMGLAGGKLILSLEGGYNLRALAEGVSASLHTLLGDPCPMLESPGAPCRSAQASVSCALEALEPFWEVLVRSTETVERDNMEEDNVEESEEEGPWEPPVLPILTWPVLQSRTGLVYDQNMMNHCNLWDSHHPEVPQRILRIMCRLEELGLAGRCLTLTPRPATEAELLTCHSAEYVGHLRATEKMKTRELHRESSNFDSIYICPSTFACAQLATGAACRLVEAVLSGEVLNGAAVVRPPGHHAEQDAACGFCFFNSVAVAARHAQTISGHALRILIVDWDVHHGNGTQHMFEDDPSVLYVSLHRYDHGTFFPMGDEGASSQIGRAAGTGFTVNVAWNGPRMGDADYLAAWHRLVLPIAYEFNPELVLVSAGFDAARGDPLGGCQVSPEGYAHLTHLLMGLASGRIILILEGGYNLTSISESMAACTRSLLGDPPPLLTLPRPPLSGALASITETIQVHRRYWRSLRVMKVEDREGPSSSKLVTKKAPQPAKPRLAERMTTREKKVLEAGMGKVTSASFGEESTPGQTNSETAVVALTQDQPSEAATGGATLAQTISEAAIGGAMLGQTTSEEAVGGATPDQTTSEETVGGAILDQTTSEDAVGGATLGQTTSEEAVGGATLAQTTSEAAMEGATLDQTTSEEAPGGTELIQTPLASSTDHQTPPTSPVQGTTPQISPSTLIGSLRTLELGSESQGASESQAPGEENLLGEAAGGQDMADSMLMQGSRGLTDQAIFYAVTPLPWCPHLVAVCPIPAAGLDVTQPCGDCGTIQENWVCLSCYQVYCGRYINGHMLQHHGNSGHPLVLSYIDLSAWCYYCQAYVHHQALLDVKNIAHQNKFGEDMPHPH

Row | Structure (SMILES) | AC50 | outcome
56 | CCCCCCCCCCCCc1cccc(S(=O)(=O)O)c1 | 13.7 µM (active) | –
57 | CCCCCCCCCCCCOS(=O)(=O)O | – | inactive
58 | N#Cc1cccnc1 | – | inactive

molecular target: Glycogen synthase kinase-3 beta (Homo sapiens) (UniProt P49841); test: NVS_ENZ_hGSK3b: NovaScreen (NVS) Enzymatic Assay for human Glycogen Synthase Kinase-3 beta (GSK3b) (AID 2283165)
How it was run: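 Recombinant enzyme with specific fluorescent substrate, 1 h, product separated by electrophoretic mobility shift. Primary duplicate screen at 25 uM; actives (e.g. 30% inhibition) followed in singleton concentration-response to 50 uM. Signal loss fitted versus DMSO.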

Row | Structure (SMILES) | AC50 | outcome
59 | CC(C)O.CC(C)O.OCCN(CCO)CCO.OCCN(CCO)CCO.[Ti] | 0.00229 µM (active) | –
60 | CC(C)(C)c1ccccc1O | – | inactive
61 | Clc1cccc(Cl)c1 | – | inactive
62 | CCCCCCCCCCCCc1cccc(S(=O)(=O)O)c1 | 25.3 µM (active) | –
63 | Oc1cc(Cl)c(Cl)cc1Cl | – | inactive
64 | N#Cc1cccnc1 | – | inactive

molecular target: human IkappaB Kinase alpha (IKKa), CHUK (gene 1147) (UniProt O15111); test: NVS_ENZ_hIKKa: NovaScreen (NVS) Enzymatic Assay for human IkappaB Kinase alpha (IKKa) (AID 2283167)
How it was run: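 Compounds first run in duplicate at 25 uM, those meeting threshold (e.g. 30% inhibition) retested to maximum 50 uM. Enzyme activity of recombinant IKKa measured by fluorescence with electrophoretic mobility shift separation, 1 hour post-dosing, DMSO baseline.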

Chain of human IkappaB Kinase alpha (IKKa), CHUK (gene 1147) (O15111 whole entry, looked up): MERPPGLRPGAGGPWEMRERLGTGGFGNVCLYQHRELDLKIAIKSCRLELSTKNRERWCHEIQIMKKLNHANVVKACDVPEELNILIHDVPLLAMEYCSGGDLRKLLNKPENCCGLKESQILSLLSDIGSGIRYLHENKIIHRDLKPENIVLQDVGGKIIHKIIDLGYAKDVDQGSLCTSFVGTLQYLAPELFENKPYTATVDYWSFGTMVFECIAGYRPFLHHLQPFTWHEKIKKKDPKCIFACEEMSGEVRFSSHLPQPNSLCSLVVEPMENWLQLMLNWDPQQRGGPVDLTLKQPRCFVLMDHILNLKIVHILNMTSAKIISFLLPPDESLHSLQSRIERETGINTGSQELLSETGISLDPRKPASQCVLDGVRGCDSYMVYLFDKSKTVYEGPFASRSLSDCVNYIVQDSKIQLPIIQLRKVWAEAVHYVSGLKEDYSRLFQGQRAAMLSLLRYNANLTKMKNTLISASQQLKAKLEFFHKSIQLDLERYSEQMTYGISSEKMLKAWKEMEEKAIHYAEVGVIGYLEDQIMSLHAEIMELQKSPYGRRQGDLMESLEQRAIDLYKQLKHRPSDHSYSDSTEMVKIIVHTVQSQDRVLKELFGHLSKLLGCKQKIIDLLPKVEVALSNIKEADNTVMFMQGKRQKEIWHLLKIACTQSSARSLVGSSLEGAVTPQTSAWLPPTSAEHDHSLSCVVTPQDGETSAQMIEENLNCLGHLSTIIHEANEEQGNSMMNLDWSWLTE

Row | Structure (SMILES) | outcome | AC50
65 | Clc1cccc(Cl)c1Cl | inactive | –
66 | CCCCCCCCCCCCc1cccc(S(=O)(=O)O)c1 | – | 40.9 µM (active)
67 | N#Cc1cccnc1 | inactive | –

molecular target: human c-Jun N-terminal Kinases (JNK2), MAPK9 (gene 5601) (UniProt P45984); test: NVS_ENZ_hJNK2: NovaScreen (NVS) Enzymatic Assay for human c-Jun N-terminal Kinases (JNK2) (AID 2283171)
How it was run: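 Chemicals first tested in duplicate at 25 uM, then in singleton concentration series up to 50 uM, against extracted JNK2 enzyme. Activity loss read by fluorescence with mobility-shift separation 1 h post-dose; DMSO baseline.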

Chain of human c-Jun N-terminal Kinases (JNK2), MAPK9 (gene 5601) (P45984 whole entry, looked up): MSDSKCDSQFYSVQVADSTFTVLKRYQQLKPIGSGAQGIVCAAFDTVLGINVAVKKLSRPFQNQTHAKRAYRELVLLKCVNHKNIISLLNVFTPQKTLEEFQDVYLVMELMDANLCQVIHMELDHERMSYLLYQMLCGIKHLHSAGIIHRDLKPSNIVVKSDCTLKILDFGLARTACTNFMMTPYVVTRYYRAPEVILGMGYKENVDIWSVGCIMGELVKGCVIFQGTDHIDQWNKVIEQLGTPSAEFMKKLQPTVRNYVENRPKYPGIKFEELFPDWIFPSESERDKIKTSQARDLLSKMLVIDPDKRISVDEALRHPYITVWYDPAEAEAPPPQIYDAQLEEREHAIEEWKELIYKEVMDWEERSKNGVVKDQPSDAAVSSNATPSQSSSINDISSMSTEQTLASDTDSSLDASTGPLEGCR

Row | Structure (SMILES) | outcome
68 | O=C(N[C@H]1CN2CCC1CC2)c1ccc2c(c1)OCCO2 | inactive
69 | CC(C)O.CC(C)O.OCCN(CCO)CCO.OCCN(CCO)CCO.[Ti] | inactive
70 | N#Cc1cccnc1 | inactive
